MCF10A rerep: induces DNA re-replication in MCF 10a normal breast cells; Potency, µM (highest dose often 46.1 µM), most hits filed as activators; MCF 10A DNA re-replication, Hoechst nuclear intensity, 48 h; AID 624296; actives 2.9% (n = 350,000); also: nearly all actives have a fitted effect of over 50% in size
KB-V1 MDR tox: kills drug-selected multidrug resistant KB-V1 cells. KB-V1 MDR cells viability, CellTiter-Glo, 72 h. Potency, µM (doses to about 46.1 µM), usual class: cytotoxic. actives 3.4% (n = 400,000). AID 1347076; also: nearly all actives have a fitted effect of over 60% in size
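KB-V1, DMEM (no phenol red) + 10% FBS; cpd pin-transferred, titration series; 72 h, 37 degrees C; CellTiter-Glo, luminescence. Data normalized, curve-fit.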
SW480 rerep: induces DNA re-replication in SW480 colon adenocarcinoma cells. SW480 DNA re-replication, Hoechst DNA content imaging, 48 h. Potency, µM (series often up to 46.1 µM), actives largely listed as activators. actives 1.8% (n = 340,000); also: nearly all actives have a fitted effect of over 55% in size
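SW480 cells exposed to compounds for 48 hr at 37 C, 5% CO2, then Hoechst-stained 40 min. Nuclear DNA content imaged by fluorescence scanning (405 nm excitation, 500-530 nm emission); re-replication scored as increased high-intensity nuclei.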
KB-3-1 cytotox: kills parental KB-3-1 adenocarcinoma cells; KB-3-1 viability, CellTiter-Glo ATP luminescence, 72 h; Potency, µM (doses to about 46.1 µM), actives largely listed as cytotoxic; actives 1.4% (n = 400,000); also: nearly all actives have a fitted effect of over 60% in size
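Cells are dispensed, compounds pinned in, plates held at 37 °C for 72 h, then CellTiter-Glo is added and luminescence read after 10 minutes. Cell line: parental KB-3-1 in phenol-red-free DMEM, 10% FBS.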
IL1B secr inh: inhibitors of inflammasome signaling (IL-1 beta secretion) | THP-1 LPS/ATP IL-1B secretion, AlphaLISA, 16 h; hits give low values | activity change, % at 57.5 µM | actives 4.7% (n = 360,000) | AID 743279; in the data active = activity change below about -50%; inconclusive = mostly about -30% to -49%
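THP-1 cells pretreated 1 hr with compounds (up to 57.5 uM final), then stimulated with LPS (250 ng/mL final) plus ATP (1.25 mM final); secreted IL-1B measured by AlphaLISA after 16 hr, decreased signal indicating inhibition.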
Hits are given with their value; . = inactive; ? = inconclusive; / = no result given; [ ] = dose if it differs, or a comment. Only some compounds are listed: those with a hit (about 9.9% of all), similar ones and a draw of the others. Unless noted, calls follow the shape of the dose curve; as a rule, active = well fitted curve in the direction sought with a large enough effect; inconclusive = small, poorly fitted or top-dose-only effect, or another doubt; inactive = no such curve, though single readings can be large; an effect the other way counts as inactive or inconclusive.

SMILES	MCF10A rerep	KB-V1 MDR tox	SW480 rerep	KB-3-1 cytotox	IL1B secr inh
COc1ccccc1NC(=O)Cn1nc(-c2ccc3c(c2)OCCO3)ccc1=O	0.92µM	.	.	.	.
CC(=O)c1c(C)[nH]c(C(=O)Nc2nc(-c3ccc(-c4ccccc4)cc3)cs2)c1C	3.3µM	21µM	.	15µM	?
O=C(Nc1cccnc1)c1ccc(COc2cc(Cl)ccc2Cl)o1	?	23.1µM	.	?	.
CCOC(=O)[C@]12CCC=C1N(CCC1=CCCCC1)C(=O)[C@H](CC(=O)NCC1CCCCC1)C2	/	?	/	.	.
CSc1ccc(NC(=O)C2(C)CCN2C(=O)c2sccc2C)cc1 (stereo unspecified)	/	.	/	.	-71
C#Cc1ccc([C@H]2C=C(C(=O)N3CCN(Cc4ccc5c(c4)OCO5)CC3)O[C@@H](OCc3ccc(CO)cc3)C2)cc1	26µM	.	?	.	.
CCSc1nnc(NS(=O)(=O)c2ccc(OC)cc2)s1	0.731µM	?	.	.	.
Cc1ccc(OCCNC(=O)c2ccccc2F)cc1	.	.	.	.	.
O=S(=O)(Nc1nc2ccccc2nc1Nc1ccc2c(c1)OCO2)c1ccc(F)cc1	.	5.8µM	.	?	.
COc1ccc(C(CNC(=O)COc2ccc(-c3ccccc3)cc2)N2CCOCC2)cc1 (stereo unspecified)	.	.	.	?	-61
COc1cccc(C(=O)NCc2ccco2)c1	.	.	.	.	.
CC(OCC(O)CNCC1COc2ccccc2O1)c1ccc(Cl)cc1 (stereo unspecified)	?	?	.	.	.
O=C(CSCc1ccc(Cl)cc1)Nc1ccc2c(c1)OCCO2	.	.	.	.	.
Clc1ccccc1OCCNc1nc(NCC2CC2)nc2ccsc12	/	?	/	.	.
Cc1c(N2C(=O)c3cccc4cccc(c34)C2=O)cnn1C	.	.	.	.	.
Cc1ccc2nc(N=C(N)N)nc(C)c2c1	.	.	?	.	.
CC[C@H](C)C(C(=O)N1CCN(C(=O)OC(C)(C)C)CC1)n1cc(C(CC(C)C)NC(=O)OC(C)(C)C)nn1 (stereo partly specified)	.	.	.	.	.
Brc1cc2c(cc1C1Nc3ccccc3C3C=CCC31)OCO2 (stereo unspecified)	?	?	16µM	?	.
CCOc1ccc(C(=O)OCc2cc(=O)n3cc(C)sc3n2)cc1	/	.	/	.	/
CCOC(=O)c1cc(-c2ccccc2)n(CC(=O)Nc2ccc(OC)cc2OC)c1C	/	.	/	.	/
CCOc1ccccc1N1CCN(C(=O)c2cc3ccccc3cc2OC)CC1	2.1µM	16µM	15µM	3.7µM	.
CC(C)C(=O)N(Cc1cc2ccccc2[nH]c1=O)C(C)C	.	16µM	.	.	.
Cc1ccc(S(=O)(=O)N2CCOCC2)cc1C(=O)NNC(=O)c1ccoc1C	.	.	.	.	.
O=C(CNC(=S)N(Cc1ccccc1)Cc1cccnc1)NC1CCCC1	.	.	.	.	.
CCCOc1ccc(/C=N/NC(=S)Nc2ccccc2[N+](=O)[O-])c(O)c1	?	.	?	.	.
SMILES	MCF10A rerep	KB-V1 MDR tox	SW480 rerep	KB-3-1 cytotox	IL1B secr inh
CCc1nc2oc3ccccc3c(=O)c2c(=O)n1-c1ccccc1	.	15µM	.	.	.
COc1cc(C(=O)OCC(=O)N2CCCCCC2)c([N+](=O)[O-])cc1OC	.	?	.	.	.
O=c1[nH]cnc2nc[nH]c12	.	/	.	/	/
COc1ccc(OCC(=O)Nc2nc3c(s2)CCCC3)cc1	.	.	.	.	.
COc1ccc(S(=O)(=O)NCCS(=O)(=O)N2CCN(c3ccccc3)CC2)cc1C	/	.	/	.	/
Cc1ccc(NC(=O)CSc2nc3ccccc3c(=O)n2CCCN2CCCCC2)cc1C	15µM	?	?	?	.
Clc1ccc(-c2nnc(NCc3ccccc3)c3ccccc23)cc1	?	?	.	?	-94
Cc1cc2ccccc2n2c(SCC(=O)NCC3CCCO3)nnc12 (stereo unspecified)	.	.	.	.	.
COc1ccc(CCNC(=O)c2c(O)nc3ccccn3c2=O)cc1OC	/	7.3µM	/	.	/
CCCCNC(=S)N(C)/N=C/c1ccc(OCc2ccc(C(=O)OC)cc2)c(OC)c1	?	13µM	.	.	.
CC1(NC(=O)/C=C/c2nc3ccccc3s2)CCS(=O)(=O)C1 (stereo unspecified)	.	.	.	.	.
c1c[nH]c(CN2CCN(Cc3ncc[nH]3)CC2)n1	.	.	.	.	.
O=C(O)c1ccc(Cl)c(S(=O)(=O)Nc2ccccc2C(=O)Nc2ccc(Cl)cc2)c1	.	.	.	.	.
CN1C(=O)/C(=N\OC(=O)c2cccc3ccccc23)c2ccccc21	.	.	.	.	-100
Cc1cccc(NC(=O)CSCC(=O)N(CCC(C)C)c2c(N)n(Cc3ccccc3)c(=O)[nH]c2=O)c1	.	.	.	?	.
CC1CN(C(=O)N2CCC(C(=O)NCc3ccccc3F)CC2)c2cc(Cl)ccc2O1 (stereo unspecified)	/	.	/	.	/
COc1ccc(C(CNC(=O)CNC(=O)c2ccccc2Cl)N2CCCC2)cc1 (stereo unspecified)	.	.	.	.	.
CC(=O)c1c(C)[nH]c(C(=O)Nc2nc(C)cs2)c1C	.	.	.	?	.
O=C(O)c1ccc(-c2sc(Nc3ccccc3)n[n+]2-c2ccc(F)cc2)cc1	.	.	.[9.22 µM]	.	.
CC(C)C[C@H](NC(=O)c1[nH]cnc1C(=O)N[C@H](C)c1ccccc1)C(=O)OC(C)(C)C	?	?	?	?	-55
O=C(N/N=C/c1ccc(Cl)c([N+](=O)[O-])c1)c1cc(-c2ccccc2)nc2ccccc12	11.6µM	.	.	.	.
NC(=S)N=Nc1c(O)n(CCCl)c2ccc(Br)cc12	?	?	.	?	-101
C#CC1(O)CCC2C3CCC4=C(CCC(=O)C4)C3CCC21C (stereo unspecified)	.	1.46µM	.	?	.
O=C(O)c1cccc(N/N=C/C2=C(Cl)c3cc(Cl)ccc3SC2)c1	8.2µM	?	.	.	.
N#CCCN(C(=O)COc1ccc(Cl)cc1Cl)c1ccccc1	.	.	.	.	.
CC1Cc2ccccc2N1C(=O)COc1ccc2c(c1)OCO2 (stereo unspecified)	.	?	.	.	-55.9
CCn1c2ccccc2c2n[nH]c(=S)nc21	.	6.51µM	.	?	.
COc1ccc(Br)cc1C(C[N+](=O)[O-])c1c(N)n(C)c(=O)n(C)c1=O (stereo unspecified)	?	?	.	?	-83.3
CC(C)(C)c1ccc(-c2nc(C=O)c3ccccn23)cc1	.	16.4µM	.	.	.
CC(C)CC(=O)Nc1nc2c(s1)CC(C(C)(C)C)CC2 (stereo unspecified)	/	.	/	.	/
